# ELG1 genotox – qHTS screen for small molecules that induce genotoxicity in human embryonic kidney (HEK293T) cells expressing luciferase-tagged ELG1. HEK293T ELG1-luciferase reporter, luminescence, 16 h. Potency, µM (titrated, usually from 46 µM), for inactives: at the top dose activity change, positive = activation, actives largely listed as activators. 330,000 compounds, 1.3% hits. AID 504466, 2011; note: % of control where 0% means no effect; nearly all actives have a fitted effect of over 60% in size
#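 ELG1-luciferase HEK293T cells, 2,000/well; compound pinned in; 16 hr, 37 °C, 5% CO2; ONE-Glo, 30 min RT; luminescence on CCD imager.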
# SMN2 splice enh – qHTS Assay for Enhancers of SMN2 Splice Variant Expression; HEK293 SMN2-luciferase splicing reporter, luminescence, 30-36 h; Potency, µM (titrated, usually from 46.1 µM), without a hit: at the top dose activity change, positive = activation, actives largely listed as activators; 210,000 compounds, 2.8% hits; AID 1458, 2008; note: % of control where 0% means no effect; nearly all actives have a fitted effect of over 55% in size
#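 HEK293 cells carry an SMN2 minigene-luciferase reporter in which exon 7 inclusion puts luciferase in frame. Cells were seeded at 2000 cells/well, attached for 10-12 hours, then exposed to compounds for 30-36 hours at 37C before ONE-Glo luminescence.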
# ELG1 repair inh – qHTS screen for small molecules that inhibit ELG1-dependent DNA repair in human embryonic kidney (HEK293T) cells expressing luciferase-tagged ELG1; 330,000 compounds, 2.3% hits; Potency, µM (series often up to 46.1 µM), for inactives: at the highest dose activity change, negative = inhibition, hits mostly inhibitors; AID 504467, 2011; HEK293T ELG1-luciferase reporter, luminescence, 16 h; DNA damage induced by 5-fluorouridine; note: % is set by controls: 0 for no effect and ±100 for the full control effect; nearly all actives have a fitted effect of over 55% in size
#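 Quantitative HTS, concentration-response format. 2,000 cells/well co-treated with 5-fluorouridine and compound, 16 hr in 5% CO2 at 37 °C; ONE-Glo luminescence read after 30 min.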
# NPC1 prom act – qHTS Assay for NPC1 Promoter Activators | Huh7 NPC1 promoter luciferase reporter, 24 h | Potency, µM (highest dose often 9.22 µM), for inactives: at the highest dose activation, actives largely listed as activators | 320,000 compounds, 2.4% hits | AID 485313, 2010; note: % of control where 0% means no effect; nearly all actives have a fitted effect of over 60% in size
#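 Compounds in DMSO were transferred onto Huh7 NPC1-luciferase reporter cells pre-incubated 2 h; after 24 h at 37 °C, Amplite reagent was dispensed and luminescence recorded 10 min later.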
# FLuc modulator – qHTS profiling assay for firefly luciferase inhibitor/activator using purifed enzyme and Km concentrations of substrates (counterscreen for miR-21 project). purified FLuc, Km substrates, luminescence inhibition. Potency, µM (highest dose often 57.5 µM), without a hit: top-dose activity change, negative = inhibition, hits mostly inhibitors. 360,000 compounds, 6.9% hits. AID 588342, 2011;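 note: plate controls were vehicle for no effect and reference inhibitor for full effect; nearly all actives have a fitted effect of over 55% in size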
# Target sequence (P08659 whole entry, looked up): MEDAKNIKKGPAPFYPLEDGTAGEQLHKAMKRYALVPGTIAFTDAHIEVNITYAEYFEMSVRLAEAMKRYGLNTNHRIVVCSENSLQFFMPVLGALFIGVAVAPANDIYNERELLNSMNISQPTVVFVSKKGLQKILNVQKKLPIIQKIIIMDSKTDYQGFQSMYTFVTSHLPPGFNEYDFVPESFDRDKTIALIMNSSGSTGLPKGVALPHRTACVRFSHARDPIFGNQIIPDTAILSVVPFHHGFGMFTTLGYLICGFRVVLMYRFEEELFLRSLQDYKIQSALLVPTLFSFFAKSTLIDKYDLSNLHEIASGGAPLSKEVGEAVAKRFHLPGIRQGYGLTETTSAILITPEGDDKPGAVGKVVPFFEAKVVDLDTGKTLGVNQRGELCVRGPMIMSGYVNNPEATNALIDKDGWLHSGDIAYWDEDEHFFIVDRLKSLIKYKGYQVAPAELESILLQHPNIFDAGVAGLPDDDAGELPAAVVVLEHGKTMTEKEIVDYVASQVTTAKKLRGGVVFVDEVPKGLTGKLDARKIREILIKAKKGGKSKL
#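 Purified P. pyralis luciferase (10nM final) with 10uM D-luciferin and 10uM ATP (Km levels) in 50mM Tris acetate pH 7.5, 10mM Mg acetate, 0.01% Tween-20, 0.05% BSA; qHTS 6-point titration, ~60 µM downward; luminescence read.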
# Rab9 promoter act – qHTS Assay for Rab9 Promoter Activators; 320,000 compounds, 2.8% hits; Potency, µM (top dose mostly 9.22 µM), without a hit: at the top dose activation, negative = inhibition, usual class: activators; Huh7 Rab9 promoter-luciferase reporter, luminescence, 24 h; AID 485297, 2010; note: % of control where 0% means no effect; nearly all actives have a fitted effect of over 60% in size
#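 Steps: seed 1500 Huh7 Rab9-luc cells per well, rest 2 h at 37 °C; add compound in DMSO; incubate 24 h; add luciferase reagent, 10 min ambient; read luminescence.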
# * hit, by the source's call; ? = inconclusive; / = no result given. Only some compounds are listed: those with a hit (about 9.2% of all), similar ones and a draw of the others. Calls come from the whole dose curve; as a rule, active = well fitted curve in the direction sought with a large enough effect; inconclusive = small, poorly fitted or top-dose-only effect, or another doubt; inactive = no such curve, though single readings can be large; an effect the other way counts as inactive or inconclusive. Potency is the fitted concentration of half-maximal effect.
SMILES,ELG1 genotox,SMN2 splice enh,ELG1 repair inh,NPC1 prom act,FLuc modulator,Rab9 promoter act
O=C(COC(=O)c1ccc(S(=O)(=O)Nc2ccccc2)cc1)NCc1ccco1,-0.4%,-14.7%,6.3%,1.0%,1.1%,2.4%
CCOc1ccc(-c2csc(/C(C#N)=C\c3ccc(O)c([N+](=O)[O-])c3)n2)cc1,-10.4%,-92.8%,13µM*,-5.1%,4.26µM*,-1.9%
Cc1ccc(C(=O)N(CCC2=CCCCC2)c2c(N)n(Cc3ccccc3)c(=O)[nH]c2=O)o1,-31.4%,/,9.2µM*,6.7%,-0.7%,-1.3%
COc1cc(/C=N/N2C(=O)CSC2=S)ccc1O,2.0%,4.6%,4.1%,-1.4%,?,9.7%
O=C(CCl)Nc1cccc(S(=O)(=O)NC2=NCCCCC2)c1,-9.5%,/,?,/,/,/
CCc1ccc(-c2cc(-c3n[nH]c(=S)n3CC)c3ccccc3n2)cc1,11.2%,?,-10.9%,13.4%,1.2µM*,23.5%
Cc1ccc(S(=O)(=O)N2CCOCC2)cc1C(=O)NCc1cccnc1,-0.1%,30.7%,1.3%,0.0%,7.7%,-4.7%
O=C1c2ccccc2C(=O)N1CCCCN(C(=O)c1cc([N+](=O)[O-])ccc1Cl)c1ccc(Cl)cc1,-12.6%,-29.9%,20.6µM*,-9.2%,1.0%,-3.0%
C=CCn1c(-c2cccs2)nc2nc3ccccc3nc21,?,2.82µM*,-0.6%,28.6%,19µM*,29.6%
Oc1c(N=NC(=S)Nc2ccccc2F)c2ccccc2n1Cc1ccccc1,-12.5%,-36.6%,8.2µM*,-6.5%,-1.0%,-7.8%
CN(C(=O)COc1ccccc1)c1nc(-c2ccc(F)cc2)cs1,3.9%,0.5%,8.5%,-3.7%,-6.9%,-1.2%
O=C(N/N=C/c1ccc([N+](=O)[O-])o1)c1sc2ccccc2c1Cl,-9.3%,/,?,-7.1%,3.3%,-0.1%
CC(C)(C)c1ccc(CN(Cc2ccco2)c2cnc(S(C)(=O)=O)nc2C(=O)Nc2ccc(F)cc2)cc1,/,/,/,/,-0.1%,/
COCCn1c(C)cc(C(=O)COc2nc3ccccc3nc2C)c1C,-2.2%,-53.7%,23.1µM*,-8.2%,-15.7%,-6.3%
COc1ccc(C2=NOC(Cn3nc(-c4ccccc4)cc3C(=O)O)C2)cc1 (stereo unspecified),6.9%,/,?,-0.2%,4.78µM*,-5.5%
c1nc(NCc2ccc3c(c2)OCO3)c2cc(-c3ccoc3)ccc2n1,-6.9%,/,1.64µM*,25.8%,?,-0.6%
COc1cc(OC)cc(C(=O)Oc2c(CN3CCOCC3)cc(Cl)c3cccnc23)c1,-11.2%,/,16.4µM*,-36.8%,-1.6%,-40.0%
CC(=O)c1nc2ccccc2n1CCc1ccccc1,-9.6%,17.4%,-10.2%,7.9%,5.6%,-8.2%
COc1ccc(OCCCC(=O)Nc2ccc(S(=O)(=O)N3CCOCC3)cc2)cc1,-1.3%,/,-19.3%,-0.6%,4.4%,-5.9%
O=C(NC1CC(=O)c2sccc21)c1ccc(Cl)cc1Cl (stereo unspecified),?,5.01µM*,?,?,16.9µM*,2.82µM*
Cc1nn(-c2ccccc2)c2c1C(c1cccs1)C(C#N)=C(N)O2 (stereo unspecified),-1.8%,-3.0%,?,1.8%,15.1µM*,-0.9%
CC1O[C@@H](O[C@H](C)CC/C=C/C(=O)O)C(O)C[C@H]1O (stereo partly specified),4.3%,/,?,-2.0%,-1.3%,-1.2%
CCC(=O)Oc1ccc(-c2cnc3ccccc3n2)cc1,?,?,?,?,0.301µM*,?
Cc1ccc(S(=O)(=O)N(CCC(=O)N2CCOCC2)c2ccccc2)cc1,2.3%,/,-0.7%,-1.8%,0.7%,-3.8%
COc1cccc(N2CCN(C(=O)CCC(=O)c3ccc(Cl)s3)CC2)c1,-1.1%,/,?,0.7%,3.8%,0.4%
SMILES,ELG1 genotox,SMN2 splice enh,ELG1 repair inh,NPC1 prom act,FLuc modulator,Rab9 promoter act
COc1ccc(Cc2noc(-c3ccc(C)cc3)n2)cc1,?,-2.2%,?,12.7%,?,14.1%
Cc1ccc2c(CN3CCCCC3CCO)cc(=O)oc2c1 (stereo unspecified),2.3%,/,-0.4%,-1.2%,-2.7%,17.0%
COc1ccc(C(=O)Nc2ccc3nc(N4CCN(C)CC4)cc(C)c3c2)c(OC)c1,7.3%,/,2.4%,0.1%,16.9µM*,-0.3%
Cc1ccc(NC(=O)c2ccccc2)s1,?,2µM*,?,0.708µM*,2.69µM*,0.631µM*
NC(=O)c1ccccc1NC(=O)CC12CC3CC(CC(C3)C1)C2,-0.7%,/,-1.3%,-1.3%,0.7%,-11.0%
Cc1ccc(CS(=O)Cc2ccc(C(=O)NCc3ccccc3Br)o2)cc1 (stereo unspecified),-3.0%,/,-26.1%,-6.8%,?,3.0%
COCC(=O)N1CCC2(CCCN(C(=O)Nc3ccc(OC)cc3)C2)CC1,/,-3.6%,/,/,/,/
CC(=O)c1ccc(N2CCN(C(=O)CCCn3c(=S)[nH]c4cc5c(cc4c3=O)OCO5)CC2)cc1,-2.5%,-23.0%,18.4µM*,0.8%,4.3%,-10.2%
CC(CNS(=O)(=O)c1ccccc1)(c1ccccc1)N1CCCCC1 (stereo unspecified),-4.9%,/,-13.1%,1.3%,0.5%,-3.9%
Clc1ccc(Nc2nc(N3CCOCC3)nc(N3CCOCC3)n2)cc1Cl,8.4%,/,1.64µM*,-13.9%,-0.5%,-12.5%
CCN(Cc1ccc2c(c1)OCO2)C(=O)CSc1nc(C)nc2sc(C)c(C)c12,-10.6%,/,18.3µM*,-9.8%,-0.2%,0.6%
Cc1cc(NC(=O)c2ccccc2)ncc1NC(=O)c1cccs1,?,11.2µM*,?,3.55µM*,15.1µM*,3.98µM*
COc1ccc(-n2nc(C(=O)NCC(=O)N3CCCC(C)C3)c3ccccc3c2=O)cc1 (stereo unspecified),-6.1%,/,1.3%,-24.0%,5.36µM*,17.5%
CC(=O)NCc1c(I)c(NC(C)=O)c(I)c(C(=O)O)c1I,/,3.8%,/,/,/,/
O=C(CSc1ccc(C(F)(F)F)cn1)Nc1ccccc1,-0.7%,/,-6.8%,-1.0%,-4.9%,1.2%
O=C(Nc1ccc(Cl)cc1)c1nc[nH]c1C(=O)NCCCNC(=O)c1[nH]cnc1C(=O)Nc1ccc(Cl)cc1,-2.7%,/,2.59µM*,/,/,/
CCN1C(=S)SC(=O)C1=C1C=C(C)N(Cc2ccco2)C(C)=C1,2.59µM*,?,?,1.41µM*,3.38µM*,0.631µM*
CS(=O)(=O)N1CCN(c2ccc(NC(=O)c3ccc(-c4ccc(Cl)cc4)o3)cc2)CC1,12.4%,-11.5%,?,-5.7%,-0.4%,-12.0%
Cc1ccc(-c2cc(C(=O)Nc3nn[nH]n3)c3ccccc3n2)cc1,-1.5%,-9.6%,13.6%,7.0%,3.79µM*,3.4%

# Bioassay records: PubChem BioAssay, National Center for Advancing Translational Sciences (NCATS)
